Screen size: about 2,500 compounds; about 1,100 (44%) were called active.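 Rule for the calls: active = inhibition above 50% at 4 µM in the single-point screen; inactive = inhibition of 50% or less.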 So high a share suggests a set chosen from earlier hits. This is one part of the list.
experiment: blockers of TNF-a NF-kB luciferase induction – cell-based, HEK293T NF-kB-Luc, luminescence, selectivity assay for NOD1/NOD2 signaling inhibitor project, primary screen (AID 1852); conditions: TNF-a induced, 14 h, at 4 µM, stronger effect = higher value

inhibition, inactive:
Cc1cc(C)cc(OCC(=O)Nc2nc3ccc([N+](=O)[O-])cc3s2)c1 13.3%
CCn1nc([N+](=O)[O-])c(C(C#N)c2nc3cc(C(F)(F)F)ccc3s2)c(Cl)c1=O (stereo unspecified) 34.1%
COc1cccc(Cn2c(NCc3cccnc3)nc3c2c(=O)n(C)c(=O)n3C)c1 37.8%
Cc1nc2ccc(NS(=O)(=O)c3ccc(C)c(C)c3)cc2s1 48.4%
O=C1/C(=C\c2cccc([N+](=O)[O-])c2O)SC(=S)N1Cc1ccccc1 14.2%
COc1ccc(NS(=O)(=O)c2ccc(NC(=O)c3ccc(CN4CCOCC4)cc3)cc2)cc1 37.6%
COc1cccc(OCCOc2ccc(/C=C3\C(=N)N4N=C(S(C)(=O)=O)SC4=NC3=O)cc2OC)c1 -57.6%
Cc1cccc(N2CCN(C(=O)CCCCCn3c(=S)[nH]c4ccc(N5CCOCC5)cc4c3=O)CC2)c1C -10.2%
Fc1ccc(CNc2ncnc3cc(Cl)ccc23)cc1 39.9%
CCSCCc1nnc(NC(=O)Nc2cccc(C(F)(F)F)c2)s1 7.5%
O=C(Nc1ccc2nc3n(c(=O)c2c1)CCCCC3)c1cc([N+](=O)[O-])ccc1F 37.4%
Cc1cc(/C=N/Nc2nc(N)ncc2[N+](=O)[O-])c(C)n1-c1ccccc1F 26.6%
CC(C)n1c(SCC(=O)N2CCCCC2)nc2c1c(=O)n(C)c(=O)n2C 40.9%
COc1ccc(NC(=O)c2cc(-c3ccco3)nc3ccccc23)cc1S(=O)(=O)N1CCOCC1 45.6%
Fc1ccc(Sc2nc(-c3ccccc3)nnc2C(F)(F)F)cc1 40.3%
O=C(Nc1cccc(NC(=O)c2sc3ccccc3c2Cl)c1)c1ccco1 -117%
COC(CNC(=O)c1c[nH]c2ccc(S(=O)(=O)N3CCOCC3)cc2c1=O)OC 9.8%
O=C(NN=C1c2ccccc2-c2ccccc21)c1cccc(Br)c1 21.6%
COc1cc(C(=O)Nc2ccc(-c3nc4cc(C)ccc4o3)c(O)c2)cc(OC)c1OC 13.8%
CCOC(=O)c1cnn(Cc2cccc(Cl)c2)c1C -4.9%
Cc1ccc(Oc2c(C(N)=O)cc([N+](=O)[O-])cc2[N+](=O)[O-])cc1 -11.8%
CCOc1ccc(/C=C2\C(=O)c3ccccc3OC2c2ccccc2)cc1 (stereo unspecified) -5.4%
CCOC(=O)C(=Cc1ccc(OCc2ccc([N+](=O)[O-])cc2)c(OC)c1)C(=O)OCC 11.6%
Cc1csc(NC(=O)C2CC(=O)N(c3ccc(C)c(C)c3)C2)n1 (stereo unspecified) -11.9%
COc1ccc(-c2cc3nc(CCl)[nH]c(=O)c3s2)cc1 25.2%
COc1ccccc1OCCCOc1cccc(/C=C2\SC(=O)NC2=O)c1 3.3%
Cc1ccc(CNC(=O)[C@H](C)[C@H]2C[C@]2(C)[C@H](NC(=O)OCc2ccccc2)c2ccccc2)o1 1.6%
O=C(/C=C/c1ccc([N+](=O)[O-])s1)N1CCN(c2ccccc2)CC1 10.5%
O=C(Nc1sc2c(c1C(=O)O)CCCC2)c1ccccc1Cl 25%
CCn1c(NC(=O)/C=C/c2ccc(F)cc2)nc2ccccc21 0%
CC(C)CCNC(=O)c1cc(-c2ccncc2)nc2ccc(S(=O)(=O)N3CCOCC3)cc12 28.7%
COc1cc(CNc2ccc3[nH]c(=O)[nH]c3c2)ccc1OCc1ccccc1Cl 31.1%
O=C(Nc1cc(Cl)ccc1-n1cncn1)c1ccc([N+](=O)[O-])s1 34.3%
O=C(Nc1nc2c(F)cc(F)cc2s1)c1ccc([N+](=O)[O-])o1 -4%
CCS(=O)(=O)C1=NN2C(=N)/C(=C\c3ccc(OCCOc4cccc(OC)c4)c(OC)c3)C(=O)N=C2S1 -32.8%
Cc1ccccc1NC(=O)COC(=O)c1ccc(S(C)(=O)=O)c([N+](=O)[O-])c1 13%
COc1ccc(C(=O)/C=C/C(=O)N(CC(=O)NC2CCCCC2)Cc2ccccc2OC)c(O)c1 33.1%
CCOc1ccc(CCn2c(-c3ccco3)nc3ccccc3c2=O)cc1OCC -36.6%
O=C(N/C(=C/c1ccc([N+](=O)[O-])cc1)C(=O)N1CCOCC1)c1ccco1 14%
O=C(NCc1ccccc1)c1ccc(C2SCC(=O)N2Cc2ccccc2)cc1 (stereo unspecified) 33.1%
C=CC[n+]1c(-c2ccc(Cl)cc2Cl)csc1Nc1c(C)n(C)n(-c2ccccc2)c1=O 28.9%
O=C(CCl)Nc1cc(S(=O)(=O)N2CCCCCC2)ccc1Cl 17.6%
COc1ccccc1COc1ccc2c(C)c(CCC(=O)O)c(=O)oc2c1C 5.6%
COC(=O)c1scc(S(=O)(=O)C(C)C)c1N/N=C(\C#N)C(=O)c1ccc(Cl)cc1 27.4%
COc1ccc(CCNS(=O)(=O)c2ccc(Br)s2)cc1 35%
Cc1ccc(S(=O)(=O)Nc2cc(C)c(O)cc2C)cc1 29.5%
Cc1ccc(S(=O)(=O)c2ccc([N+](=O)[O-])cn2)cc1 38.5%
COc1cc(/C=C2/C(=O)NN(c3ccc(Cl)cc3)C2=O)cc(OC)c1O 9.3%

inhibition, active:
COc1cc(/C=C2\COC/C(=C\c3cc(OC)c(OC)c(OC)c3)C2=O)cc(OC)c1OC 106%
O=C1CSc2ccc(C(=O)Nc3cccc(S(=O)(=O)Nc4ccc(Br)cc4)c3)cc2N1 63.4%
CC1CCN(Cc2c(C(=O)N/N=C/c3cc(Br)ccc3O)nnn2-c2nonc2N)CC1 95.1%
O=C(Nc1ccc(S(=O)(=O)Nc2ccc(F)cc2)cc1)c1ccc(CN2CCOCC2)cc1 61.1%
CCCN(CC(=O)Nc1ccccc1C)C(=O)CCl 93.3%
CCc1ccc(NC(=O)C2CCN(S(=O)(=O)c3ccc4c(c3)CC(C)N4C(C)=O)CC2)cc1 (stereo unspecified) 70%
Cc1ccc(-n2c(C)c([N+](=O)[O-])c3ccc(O)c(CN(C)C)c32)cc1 66.1%
Oc1ccc(CCNc2ncnc3ccc(Cl)cc23)cc1 86.6%
CCCCn1c(SCC(=O)Nc2nnc(CC)s2)nc2c1c(=O)n(C)c(=O)n2C 51.6%
CCN(CC)S(=O)(=O)c1ccc(Oc2ccc(S(=O)(=O)N(CC)CC)cc2)cc1 70.1%
CC1=C(CO)C(=O)OC([C@@H](C)C2CC[C@H]3C4C[C@H]5O[C@]56[C@@H](O)C=CC(=O)[C@]6(C)C4CC[C@]23C)C1 (stereo partly specified) 89.9%
COc1ccc2c(c1)c(C(C)=O)c(C)n2CCc1ccccc1 53.2%
COCCn1c(C)cc(C(=O)COC(=O)c2cccc(O)c2)c1C 81.1%
COc1ccc2c(c1)-c1c(ssc1=S)C(C)(C)N2 92.8%
COc1ccc(CC(=O)Nc2cccc(-c3nnc(-c4ccc(C)cc4)o3)c2)cc1OC 77.2%
COc1ccc2cc3c(N)nn(C(=O)C4CCC(C(C)(C)C)CC4)c3nc2c1 (stereo unspecified) 104%
O=c1cc(C(F)(F)F)nc(SCc2cccc3ccccc23)[nH]1 61.3%
CCOC(=O)C1CCN(C(=O)Cn2cnc3sc(C)c(S(=O)(=O)N4CCC(C)CC4)c3c2=O)CC1 55.3%
Cc1ccc(S(=O)(=O)N2CCN(c3ncnc4sccc34)CC2)cc1 52.6%
Cc1cccnc1Nc1nc(-c2ccccn2)cs1 104%
Cc1ccc(C(=O)Sc2cccccc2=O)cc1 103%
Cc1ccccc1-n1nnnc1Sc1nnnn1-c1ccccc1 75.4%
COc1cc(/C=C/c2ccc3cccc(O)c3n2)ccc1O 105%
Cc1cc(C)c(C)c(S(=O)(=O)N2CCN(c3ncnc4sc(C)c(C)c34)CC2)c1C 75.3%
Cc1ccc(Cl)cc1N1CCN(C(=O)CSc2nnc3n2C(C)(C)Cc2ccccc2-3)CC1 95.1%
N#CC1=C(N)C(C#N)(C#N)C(c2cccnc2)C2CC(c3ccccc3)CC=C12 (stereo unspecified) 83.6%
COc1ccc2cc3c(N)nn(C(=O)c4ccccc4Cl)c3nc2c1 94.3%
CCOC(=O)c1sc(NC(=O)c2cc(-c3ccccc3C)nc3ccccc23)c(C#N)c1C 92.5%
O=c1c(Cl)c(Cl)cnn1Cc1nnc(-c2ccccc2Br)o1 108%
CCOc1ccc(/C=C2/Sc3ccc(C(=O)N4CCOCC4)cc3N(C)C2=O)cc1OC 54.9%
CCN1CCN(S(=O)(=O)c2c(C)cc(C)cc2C)CC1 54.2%
O=C(N/N=C/c1ccccn1)c1cc(-c2ccccc2)nc2ccccc12 99.1%
CC1C/C(=C/c2ccncc2)C(=O)/C(=C/c2ccncc2)C1 (stereo unspecified) 106%
CN(/N=C/c1cc(Cl)cc(Cl)c1O)C(=S)NC(C)(C)C 82.6%
O=c1cc(-c2ccccc2Cl)oc2c(NS(=O)(=O)c3cc(Cl)cc(Cl)c3O)ccc(O)c12 82.6%
O=C(Nc1ccc(F)cc1)c1ccc(CN2CCc3ccccc3C2)cc1 87.4%
CCN(c1ccc(OC)cc1)c1ncnc2nc[nH]c12 86.3%
O=C(N/N=C\c1c(O)ccc2ccccc12)c1ccc(O)cc1 69.4%

Source: PubChem BioAssay AID1852 (Sanford-Burnham Center for Chemical Genomics, 2009)
